Molecules are shown by their SMILES. Where a name gives a salt, the structure may show the parent alone. Unmarked numbers belong to inactive results.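 Rule for the calls: active = AUC significantly below DMSO controls by Student t-fit with adjusted P under 0.01; inactive = not significantly reduced.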

This assay deals with Haemophilus parainfluenzae. Briefly: growth AUC normalised to DMSO control (fraction of control); higher = less growth inhibition, active = hit call of the paper. The conditions noted are these: 20 µM. In outline: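 After two anaerobic passages, pathogens were added at a starting OD578 of 0.01 to pre-reduced mGAM plates holding compound at 20 μM with 1% DMSO; hemin and NAD were supplemented for Haemophilus parainfluenzae. Sealed with breathable membranes, plates were read at OD578 hourly for 24 h, in three biological replicates. The trapezoidal rule, applied up to the exponential-to-stationary transition, gave the growth-curve AUC, which was normalised to DMSO controls on the same plate.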
As to `CCOc1cc(CC(=O)N[C@@H](CC(C)C)c2ccccc2N2CCCCC2)ccc1C(=O)O` [Repaglinide], the “growth AUC normalised to DMSO control” value was 1.08. Turning to `COCC(=O)Nc1c(I)c(C(=O)NCC(O)CO)c(I)c(C(=O)N(C)CC(O)CO)c1I` (stereo unspecified) [Iopromide], the “growth AUC normalised to DMSO control” value was 1.03. On to `Cc1cc(C(C)(C)C)cc(C)c1CC1=NCCN1` [Xylometazoline hydrochloride], for which the “growth AUC normalised to DMSO control” value is 0.996. Take `CC(=O)NS(=O)(=O)c1ccc(N)cc1` [Sulfacetamide sodic hydrate]: the “growth AUC normalised to DMSO control” value is 1.03. To `CCOC(=O)C1=C(COCCN)NC(C)=C(C(=O)OC)C1c1ccccc1Cl` (stereo unspecified) [Amlodipine] belongs 0.989. In the case of `O=c1n(CCCN2CCN(c3cccc(Cl)c3)CC2)nc2ccccn12` [Trazodone hydrochloride], the “growth AUC normalised to DMSO control” value is 0.98. With `Cn1c(=O)c2[nH]cnc2n(C)c1=O` [Aminophylline], the “growth AUC normalised to DMSO control” value is 1.04. Take `CC1c2cccc(O)c2C(O)=C2C(=O)C3(O)C(O)=C(C(N)=O)C(=O)C(N(C)C)C3C(O)C21` (stereo unspecified) [Doxycycline hydrochloride]: the “growth AUC normalised to DMSO control” value is 0.0238 (active). For the molecule `COc1ccc2c(c1)N(C[C@H](C)CN(C)C)c1ccccc1S2` [Methotrimeprazine maleate salt], the “growth AUC normalised to DMSO control” value was 1.04. `CN1CCN(C(c2ccccc2)c2ccc(Cl)cc2)CC1` (stereo unspecified) [Chlorcyclizine hydrochloride]: the “growth AUC normalised to DMSO control” value was 0.982. For `CN(C)CCCO[C@@H]1[C@H]2OC(C)(C)O[C@H]2O[C@@H]1[C@H](O)CO` [Amiprilose hydrochloride], the “growth AUC normalised to DMSO control” value is 0.963. With `O=C(O)CN(CCN(CC(=O)O)CC(=O)O)CCN(CC(=O)O)CC(=O)O` [Pentetic acid], the “growth AUC normalised to DMSO control” value was 1.02. As for `CC/C(=C(\c1ccccc1)c1ccc(OCCN(C)C)cc1)c1ccccc1` [Tamoxifen citrate], the “growth AUC normalised to DMSO control” value is 0.997. As to `COc1ccc2c(c1)c(CC(=O)OCC(=O)O)c(C)n2C(=O)c1ccc(Cl)cc1` [Acemetacin], the “growth AUC normalised to DMSO control” value is 0.988. `C[C@]12C=CC(=O)C=C1CC[C@H]1[C@@H]3C[C@@H](O)[C@](O)(C(=O)CO)[C@@]3(C)C[C@H](O)[C@@]12F` [Triamcinolone]: the “growth AUC normalised to DMSO control” value is 1.01.

Turning to `CC(=O)[C@H]1CC[C@H]2[C@@H]3C=CC4=CC(=O)CC[C@@]4(C)[C@@H]3CC[C@]12C` [Dydrogesterone], the “growth AUC normalised to DMSO control” value was 1.02. Turning to `CC(C)(C)C(=O)OCOC(=O)[C@@H]1N2C(=O)[C@@H](NC(=O)[C@H](N)c3ccccc3)[C@H]2SC1(C)C` [Pivampicillin], the “growth AUC normalised to DMSO control” value is 0.942. In the case of `CCN1C(=O)NC(c2ccccc2)C1=O` (stereo unspecified) [Ethotoin], the “growth AUC normalised to DMSO control” value is 1.01. On to `O=C(NCC(O)CO)c1c(I)c(C(=O)NCC(O)CO)c(I)c(N(CCO)C(=O)CO)c1I` (stereo unspecified) [Ioversol], for which the “growth AUC normalised to DMSO control” value was 1.06. For `O=C1CC2(CCCC2)CC(=O)N1CCCCN1CCN(c2ncccn2)CC1` [Buspirone hydrochloride] the value was 1.09; for `CCOc1ccccc1OCC1CNCCO1` (stereo unspecified) [Viloxazine hydrochloride], 0.967; for `COc1ccccc1N1CCN(CCCCNC(=O)c2ccc3ccccc3c2)CC1`, 0.997. As to `Cc1noc(NS(=O)(=O)c2ccc(N)cc2)c1C` [Sulfisoxazole], the “growth AUC normalised to DMSO control” value was 0.939.

With `C[N+](C)(C)CCOC(N)=O` [Carbachol chloride], the “growth AUC normalised to DMSO control” value was 1.09.

In the case of `CN(C)CCC(c1ccc(Br)cc1)c1ccccn1` (stereo unspecified) [Brompheniramine maleate], the “growth AUC normalised to DMSO control” value is 1.04. In the case of `CCCC1O[C@@H]2C[C@H]3[C@@H]4CCC5=CC(=O)C=C[C@]5(C)[C@H]4[C@@H](O)C[C@]3(C)[C@]2(C(=O)CO)O1` (stereo partly specified) [Budesonide], the “growth AUC normalised to DMSO control” value is 0.964. Consider `CCOC(=O)NNc1nncc2ccccc12` [Todralazine hydrochloride], for which the “growth AUC normalised to DMSO control” value is 1.01. For `Nc1nc(=O)[nH]cc1F` [Flucytosine] the value was 0.95; for `COc1ccc(C(Cl)=C(c2ccc(OC)cc2)c2ccc(OC)cc2)cc1` [Chlorotrianisene], 0.951.

Take `CCCCCCC[N+](CC)(CC)CCCCc1ccc(Cl)cc1` [Clofilium tosylate]: the “growth AUC normalised to DMSO control” value is 1.01. For `CN(C)c1ccc(O)c2c1C[C@H]1C[C@H]3[C@H](N(C)C)C(=O)C(C(N)=O)=C(O)[C@@]3(O)C(=O)C1=C2O` [Minocycline hydrochloride], the “growth AUC normalised to DMSO control” value is 0.0348 (active).

For the origin of these results see the supplement of paper PMC12350171.
